Laboratory results published in PubChem BioAssay AID2796 (The Scripps Research Institute Molecular Screening Center, 2010).
Hit rate of the full screen: of about 320,000 compounds, about 8,000 (2.5%) were called active. Rule as the data show it: active = activation above about 47%; inactive = the rest. The full list was thinned out, with actives kept by preference.

molecular target: Aryl hydrocarbon receptor (Homo sapiens) (UniProt P35869); test: AHR activators, primary screen, cell-based, luminescence, luciferase reporter, human (AID 2796); conditions: AHR-responsive luciferase reporter cells, at 5 µM, hits give high values;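 also: 0% = vehicle wells and 100% = reference agonist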
Sequence (P35869 whole entry, looked up): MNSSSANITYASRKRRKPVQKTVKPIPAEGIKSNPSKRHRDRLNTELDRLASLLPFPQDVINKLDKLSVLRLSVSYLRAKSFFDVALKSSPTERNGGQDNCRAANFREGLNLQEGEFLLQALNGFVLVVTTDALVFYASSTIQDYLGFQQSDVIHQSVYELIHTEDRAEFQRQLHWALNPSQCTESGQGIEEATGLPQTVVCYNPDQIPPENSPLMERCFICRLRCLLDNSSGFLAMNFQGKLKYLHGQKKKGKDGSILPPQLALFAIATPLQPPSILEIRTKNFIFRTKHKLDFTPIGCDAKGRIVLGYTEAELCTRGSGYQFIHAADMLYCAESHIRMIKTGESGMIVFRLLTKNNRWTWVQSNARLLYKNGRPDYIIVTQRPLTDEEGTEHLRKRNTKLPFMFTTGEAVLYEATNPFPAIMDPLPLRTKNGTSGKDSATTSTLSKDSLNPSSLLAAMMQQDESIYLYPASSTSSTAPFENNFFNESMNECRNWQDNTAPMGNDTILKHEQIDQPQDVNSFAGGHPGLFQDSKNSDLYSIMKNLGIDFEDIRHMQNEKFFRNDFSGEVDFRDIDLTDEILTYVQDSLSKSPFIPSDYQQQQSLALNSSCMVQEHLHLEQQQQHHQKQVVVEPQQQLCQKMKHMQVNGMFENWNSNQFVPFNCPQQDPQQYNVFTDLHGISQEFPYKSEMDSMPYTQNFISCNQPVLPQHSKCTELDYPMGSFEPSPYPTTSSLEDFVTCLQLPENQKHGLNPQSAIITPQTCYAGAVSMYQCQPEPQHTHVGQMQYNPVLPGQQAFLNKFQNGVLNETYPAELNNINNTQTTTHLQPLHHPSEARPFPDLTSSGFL

activation, active:
CCC(C)NCC(=O)Nc1ccc([N+](=O)[O-])cc1C(=O)Nc1ccccc1F (configuration not stated) 104%
COCC1CCCN(Cc2nc(-c3ccc4c(c3)OCO4)no2)C1 (configuration not stated) 52.6%
CSc1ccc(C#N)cc1NC(=O)c1cccc(Cl)c1 58.8%
COc1ccc(C2NC(=O)c3ccccc3N2)cc1 (configuration not stated) 102%
COc1ccc(C2Nc3ccccc3C(=O)N2c2ccc(Cl)cc2)cc1Cn1cc([N+](=O)[O-])cn1 (configuration not stated) 57.9%
Cc1cc(N2CCOCC2)nc(-c2ccc(Br)cc2)n1 86.8%
Cc1nc2ccccc2nc(=O)c1NNc1ccc([N+](=O)[O-])cc1 47.2%
O=C(NCc1ccco1)c1cccn2c(=O)c3c4c(sc3nc12)CCCC4 48.2%
COC(=O)c1c(NC(C)=O)sc(C(=O)Nc2ccccc2OC)c1C 47.1%
COc1ccc(CCNC(=O)CCc2cn(C)c3ccccc23)c(OC)c1 48.4%
CCN(CC)c1ccc2cc(C(N)=O)/c(=N\NC(=O)c3ccncc3)oc2c1 78%
CCN1/C(=C/C(=S)Nc2ccccc2)Sc2ccccc21 60.2%
NS(=O)(=O)c1ccc(NC(=S)NC(=O)c2cccnc2)cc1 56.7%
O=C(COc1ccc(Cl)cc1)Nc1ccccc1CO 62.6%
OCCNc1nc(Nc2ccc(Cl)c(Cl)c2)nc2ccccc12 124%
CC(C)OC(=O)CN1C(=O)C(=O)c2ccccc21 101%
COCc1nnc(NC(=O)c2ccc3c(c2)OCO3)s1 50%
O=C(N/N=C/c1c(Cl)[nH]c2ccccc12)c1sc2ccccc2c1Cl 74.3%
COc1ccc(N2C(=O)c3cccc4cccc(c34)C2=O)nn1 65%
CCOC(=O)Cc1csc(NC(=O)COc2ccc3c(C)cc(=O)oc3c2)n1 59.9%

activation, inactive:
O=C(CSc1nnc(-c2ccccc2O)o1)NC1CCCCC1 -6.68%
CC(OC(=O)c1cc2ccccc2[nH]1)C(=O)N(C)c1ccccc1 (configuration not stated) 28.8%
Cc1ccc(C(=O)N/C(=C\c2cn(S(=O)(=O)N(C)C)c3ccccc23)C(=O)N2CCCC2)cc1 0.25%
CN(CCN1CCOCC1)Cc1nc(-c2ccc3c(c2)OCO3)no1 10.5%
CN(C)c1ccc(CNC2C3CC4CC(C3)CC2C4)cc1 (configuration not stated) 1.86%
CN(C(=O)COC(=O)Cn1cnc2c1c(=O)n(C)c(=O)n2C)C1(C#N)CCCCC1 -0.97%
COc1ccc(C(=O)Nc2ccccc2C(=O)N/N=C/c2ccc(O)c(OC)c2)cc1 8.36%
CC(=O)Oc1ccccc1C(=O)Nc1ncc([N+](=O)[O-])s1 6.57%
Cc1ccc2c(N)c(C(=O)c3ccccc3)sc2n1 46.1%
Cc1ccc(C(=O)N(CC(=O)NC2CCCC2)c2ccc(F)cc2)s1 2.22%
COc1cc(/C=N/NC(=O)c2cccnc2)ccc1OC(=O)c1cccc(Br)c1 18.7%
Cc1[nH]n(-c2ccccc2)c(=O)c1/C=N/NC(=O)c1ccoc1C 24.8%
COc1ccc(N(CC(=O)N/N=C/c2cccs2)S(=O)(=O)c2ccc(OC)c(OC)c2)cc1 1.41%
CC1(C)Oc2ccc(C(=O)N3CCOCC3)cc2N(CC(=O)Nc2ccccc2)C1=O 1.48%
CC(C)(C)OC(=O)CNC(=O)c1[nH]cnc1C(=O)N[C@@H](CCCCN)C(=O)OC(C)(C)C 0.13%
COCCNC(=S)N(CCc1c(C)[nH]c2ccc(C)cc12)Cc1cccnc1 20.1%
CCN(CC)S(=O)(=O)c1cccc(-c2n[nH]c(=S)n2/N=C/c2ccc(C(=O)OC)cc2)c1 5.2%
CCc1ccccc1N(CC(=O)N1CCN(c2ccccc2F)CC1)S(C)(=O)=O -0.81%
Cn1nc(C(F)(F)F)c2cc(C(=O)N3CCOCC3)sc21 -0.43%
Cn1c2ccccc2n2c(=O)c(=O)n(CC(=O)c3ccc(F)cc3)nc12 0.34%
CCC(C)NC(=O)C1c2ccccc2C(=O)N1Cc1ccccc1 (configuration not stated) 0.97%
CN(C)c1ccnc(Nc2ccc(F)cc2)c1C#N 10.8%
COc1cccc(C(=O)Nc2cccnc2)c1OC 19.2%
O=C(Cn1nc(Cc2cccnc2)c2ccccc2c1=O)NCC1COc2ccccc2O1 (configuration not stated) 0.07%
COc1cccc(-c2ccc3c(c2)S(=O)(=O)c2cccc(C(=O)O)c2C3=O)c1OC -3.31%
O=C(CSc1nn(-c2ccc(F)cc2)c(=S)s1)NC1CCS(=O)(=O)C1 (configuration not stated) 3.28%
CCc1ccc(NC(=O)c2ccc(Cn3cc([N+](=O)[O-])cn3)cc2)cc1 3.58%
COc1ccc(NC(=O)CSc2nnc(C3CC3)n2C)cc1S(=O)(=O)N1CCCCC1 -0.33%
Cc1nc(Cl)cc(N/N=C/c2ccccc2)n1 23.2%
S=C(NCCc1ccccc1)Nc1ccccc1 1.89%
CCc1nn(CCCC(=O)Nc2ccc(C)c(C)c2)c(=O)c2cc3occc3n12 4.33%
CCCNC(=S)NC1CC2CCCC(C1)N2CC(C)C (configuration not stated) 2.13%
COc1cnc(SCc2ccc(Cl)c(Cl)c2)nc1Cl -1.43%
O=C(Nc1cccc(F)c1)c1cc(-c2ccco2)nc2ccccc12 33.2%
O=C(NC(CC(=O)N1CCN(c2ccccc2)CC1)c1ccccc1)c1ccccc1Cl (configuration not stated) -0.75%
O=S(=O)(NCc1ccccc1Br)c1ccccc1Br -0.52%
O=C(/C(=C/c1cccc(Cl)c1)c1nc2ccccc2[nH]1)c1ccccc1 44.8%
CCCC(=O)Nc1nnc(CC(=O)OCC)s1 3.91%
C#CCNC(=O)C1=C[C@@H](c2ccccc2)[C@H](CCCO)[C@@H](OCC)O1 1.77%
COc1ccc2nc(NC(=O)NC3CCCCC3)sc2c1 5.23%
COC(=O)Cc1ccc(OCC(=O)Nc2ccc(OC(F)(F)F)cc2)cc1 1.97%
COCCSc1nnc(NC(=O)CCS(=O)(=O)Cc2ccccc2)s1 22.7%
COC(=O)c1ccccc1NC(=O)CSc1ccccn1 0.37%
CCCn1c(CCNc2nc(-c3ccc(OC)cc3)cs2)nc2ccccc21 15%
CCCNC(=O)c1ccc(N2CCC3(CC2)CC(c2cccc(Br)c2)=NO3)c(NC(=O)c2ccco2)c1 -6.12%
CCC1=C/C(=C\c2ccc3c(c2)OCO3)C(=O)S1 1.47%
O=C(Cn1nnc(N2CCCCC2)n1)c1ccc(Cl)c(Cl)c1 -3.18%
Cc1nn(Cc2ccc(Cl)cc2)c(Cl)c1/C=N/NC(=O)CNc1ccccc1F 25%
COc1ccccc1/C=N/Nc1nc(C)c(C(C)=O)s1 33.6%
C=CCSc1nsc(NC(=O)Nc2cccc(C(C)=O)c2)n1 41.3%
CC(=O)Nc1ccc(NC(=O)CCCNC(=O)c2ccc(Cl)cc2)cc1 1.47%
CCNC(=S)N1CCN(S(=O)(=O)c2ccc(Cl)s2)CC1 -1.16%
Clc1ccc(-c2cc(C3CCNCC3)[nH]n2)c(Cl)c1 -7.18%
COc1ccc(-c2csc(NC(=O)COC(=O)Cc3ccc(Cl)cc3Cl)n2)cc1 34.2%
COc1ccc(NC(=O)C(CC(C)C)NS(=O)(=O)c2ccc3c(c2)CCN3C(C)=O)cc1OC (configuration not stated) 1.37%
Cc1ccc(-n2ncc3c(Nc4cccc(C(=O)O)c4)ncnc32)cc1 -0.95%
COc1ccc(C2CC(c3cccs3)=NN2c2ccccc2)cc1 (configuration not stated) 3.12%
O=C(Nc1ccncc1)c1ccc(Cl)c([N+](=O)[O-])c1 0.64%
Cc1ccc(C(=O)N2CCN(S(=O)(=O)N3CCOCC3)CC2)cc1 4.12%
COc1ccc(CCNC(=O)CN2C(=O)CCSc3ccccc32)c(OC)c1 -0.88%
CC1=NN(C(N)=S)C(=O)C1N=Nc1cc(Cl)ccc1Cl (configuration not stated) 11.5%
O=c1ccnc(Nc2ccc(Cl)cc2)[nH]1 2.65%
CCOC(=O)N1CCN(C(=O)c2ccccc2SCC(=O)NCC2CCCCC2)CC1 1.83%
O=C(CC1NCCc2ccccc21)Nc1cccc(Cl)c1 (configuration not stated) 8.99%
Nc1ccccc1/C=N\N=C/c1ccccc1N 38.4%
O=C(NNC(=O)c1ccc(Cl)nc1)c1ccc(Br)cc1 -2.45%
COc1ccccc1N1CCN(C(=O)C2Cc3ccccc3CN2C(=O)c2ccco2)CC1 (configuration not stated) 1.25%
CC(=O)c1cc2c(cc1N)OCO2 6.34%
COC(=O)c1ccc(NC(=O)CSc2nc(N)c(NC(=O)c3ccc(Br)o3)c(=O)[nH]2)cc1 -1.66%
CCn1c2ccccc2c2cc(NC(=S)N3CCOCC3)ccc21 46%
COc1ccc(OC)c(NC(=O)CC(Cc2ccccc2OC)C(=O)O)c1 (configuration not stated) -3.53%
Cn1c2ccccc2c2c(C(=O)N3CCN(c4ccc(F)cc4)CC3)cn(C3CCCC3)c(=O)c21 12.2%
O=C(COC(=O)c1cc(=O)[nH]c2ccccc12)Nc1nc(-c2cccc(Br)c2)cs1 5%
CN(CC(=O)Nc1ccc(Cl)cc1)CC(=O)Nc1cccc2ccccc12 5.21%
CC1CCCN(S(=O)(=O)c2ccc(N(C(=O)c3cnccn3)C(C(=O)NC3CCCCC3)c3cccs3)cc2)C1 (configuration not stated) 2.59%
CCCCn1c(SCC(=O)N2CCOCC2)nc2c1c(=O)n(C)c(=O)n2C 0.02%
O=C(CCC(=O)N/N=C/c1ccc(Br)o1)N/N=C/c1ccc(Br)o1 4.48%
